Most compounds without a hit are left out; they make up all but 17% or so of the library.
TDP1 cell noCPT – qHTS for Inhibitors of human tyrosyl-DNA phosphodiesterase 1 (TDP1): qHTS in cells in absence of CPT; DT40 Tdp1-/- hTDP1 cells, no CPT, ATP luminescence, 48 h; Potency, µM (series often up to 46.2 µM), for inactives: at the highest dose activity change, negative = growth inhibition, actives largely listed as inhibitors; hit rate 15% among 420,000; further: on the % scale 0 is the no-effect control and ±100 the full control effect; nearly all actives have a fitted effect of over 55% in size
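Camptothecin absent (DMSO only). Human TDP1-complemented DT40 knockout cells, 400 cells/well, 37 °C for minimum 48 hr; ATP measured via CellTiter-Glo, 30 min dark incubation, luminescence.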
HepG2 viability – counter-screen for TGF-b inhibitors: cytotoxicity in HepG2 cells | hit rate 0.76% among 410,000 | Potency, µM (doses to about 46.1 µM), without a hit: at the highest dose activity change, negative = cytotoxicity, most hits filed as cytotoxic | AID 588856 | HepG2 CAGA-GFP viability, ATP luminescence, 18 h
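HepG2 CAGA-GFP cells (1000/well, DMEM with 1% FBS) received compound, then TGF-beta at 500 pg/mL final, and were incubated 18 hours at 37 degrees C. Viability was read by CellTiter-Glo luminescence. Media-only wells were set as complete cell-killing and DMSO as no toxicity.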
TDP1 cell CPT – growth inhibition of DT40 Tdp1-/-;hTDP1 cells with camptothecin (screen for TDP1 inhibitors) | chicken DT40 Tdp1-/-;hTDP1 cells + 20 nM CPT, ATP luminescence, 48 h | Potency, µM (highest dose often 46.2 µM), inactives show at the highest dose activity change, negative = growth inhibition, usual class: inhibitors | hit rate 12% among 420,000 | AID 686979; further: on the % scale 0 is the no-effect control and ±100 the full control effect; nearly all actives have a fitted effect of over 55% in size
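Chicken DT40 Tdp1-/- cells complemented with human TDP1, 400 cells/well, exposed to compounds plus 20 nM camptothecin for at least 48 h at 37 C; viability read as ATP content by CellTiter-Glo luminescence.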
HT1080 IDH1KD tx – HT-1080 IDH1 knockdown cell toxicity (counter line). hit rate 2% among 360,000. HT-1080 IDH1 knockdown viability, ATP luminescence, 48 h. Potency, µM (titrated, usually from 46.1 µM), inactives show at the top dose activity, negative = toxicity, most hits filed as cytotoxic. AID 686971;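 further: 0% = DMSO wells and -100% = cell-free medium wells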
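Using the IDH1-knockdown HT-1080 line run in the same batch and compound series as the NT line, viability after 48 h at 37 °C was determined by CellTiter-Glo luminescence and expressed as % activity.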
TGFb SMAD3 inh – TGF-b pathway inhibition | HepG2 CAGA-GFP TGF-b/SMAD3 reporter, GFP fluorescence, 18 h; TGF-beta stimulated, 500 pg/mL final | Potency, µM (top dose mostly 46.1 µM), for the others: at the highest dose activity, negative = inhibition, actives largely listed as inhibitors | hit rate 1.2% among 410,000; further: on the % scale 0 is the no-effect control and ±100 the full control effect; nearly all actives have a fitted effect of over 65% in size
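Smad-responsive CAGA-GFP expression was quantified in HEPG2 cells exposed to compounds and 500 pg/mL final TGF-beta for 18 h at 37 degrees C; unstimulated wells defined full inhibition.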
HT1080NT lethal – kills 2HG-producing HT-1080-NT fibrosarcoma cells | Potency, µM (doses to about 46.1 µM), for the others: at the top dose activity, negative = less viability, most hits filed as cytotoxic | HT-1080-NT fibrosarcoma viability, CellTiter-Glo ATP luminescence, 48 h | hit rate 1.6% among 360,000 | AID 686970;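 further: NT is the 2HG producing partner of a matched IDH1 knockdown line; 0% = DMSO-treated cells and -100% = media-only wells without cells; nearly all actives have a fitted effect of over 55% in size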
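Read-out is CellTiter-Glo luminescence after 10 minutes at room temperature, following 48 hours' compound treatment of HT-1080-NT cells (750 cells/well, RPMI, 5% FBS, 37 degrees C).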
* = called active by the depositor; ? = inconclusive; / = not tested or not shown; + = active, no number. The call rests on the fitted dose curve; in most records, active means well fitted curve in the direction sought with a large enough effect; inconclusive means small, poorly fitted or top-dose-only effect, or another doubt; inactive means no such curve, though single readings can be large; an effect the other way counts as inactive or inconclusive. Potency means the concentration at half of the fitted maximal effect.

SMILES | TDP1 cell noCPT | HepG2 viability | TDP1 cell CPT | HT1080 IDH1KD tx | TGFb SMAD3 inh | HT1080NT lethal
CCCCOc1cccc(C(=O)Nc2ccccc2N2CCCC2)c1 | ? | 3% | -16% | -3% | 5% | -2%
Cc1c(Cl)cnc(NC(=O)COC(=O)Cc2coc3ccc4ccccc4c23)c1Cl | ? | -5% | 0% | 4% | 2% | 3%
Cc1cnc(CNC(=O)c2ccc3oc(C(C)C)nc3c2)[nH]1 | 3% | -29% | 6% | -2% | -9% | -3%
N#Cc1ccc(N=c2ssnc2Cl)cc1 | 7.3µM* | 0% | 5.2µM* | ? | ? | ?
Cc1noc(C)c1CSc1nc2sc(C)c(C)c2c(=O)n1C1CCCC1 | -13% | -19% | ? | -2% | 3% | -1%
CC(=O)c1sc(=S)n(-c2ccccc2)c1C | -13% | -6% | -14% | -9% | -1% | 1%
COc1ccc(-c2cccc(NS(=O)(=O)c3ccc(NC(C)=O)cc3)c2)nn1 | 15µM* | -15% | 18µM* | / | -23% | /
COc1cc2sc3ccc(-c4ccc5[nH]ccc5c4)cc3c(=O)c2cc1OC | 5.8µM* | -1% | 5.8µM* | -10% | -14% | 12%
C1=C(CCNc2ncnc3nc[nH]c23)CCCC1 | 15µM* | -26% | 13µM* | -5% | ? | 4%
CCn1c(-c2ccc(N(C)C)cc2)nc2ccccc21 | 3.7µM* | -33% | 12µM* | ? | ? | -2%
CC(=O)c1cccc(NC(=O)NNC(=O)c2ccc(Cl)cc2Cl)c1 | ? | -30% | -15% | 9% | -14% | 9%
CCc1ccccc1NC(=O)CN(C)C(=O)Cn1ncc(Cl)c(Cl)c1=O | 6.5µM* | -35% | 5.8µM* | ? | 0% | ?
C/C(=N/NC(=O)Cc1cccc2ccccc12)c1cccs1 | 16µM* | -20% | ? | 2% | -13% | -2%
N#C/C(=C(/O)c1ccc(Cl)cc1)c1nc2ccccc2[nH]1 | 12% | 2% | -2% | 1% | 7% | 3%
COc1nnc(-c2ccc(C)c(S(N)(=O)=O)c2)c2ccccc12 | -15% | 17% | -6% | 13% | 3% | -1%
O=C1CCSC2=C1SCc1sccc12 | -1% | / | -7% | 2% | / | 11%
CCCCNC(=O)c1nc(C2CCN(S(=O)(=O)c3cccc(C(F)(F)F)c3)CC2)oc1-c1cccc(C(F)(F)F)c1 | 6% | -33% | 0% | 20% | 0% | ?
Nc1ccc(/C=C/c2cc(Cl)nc3ccccc23)cc1 | 4µM* | -26% | 4µM* | / | -6% | /
O=C(NCc1ccc(OC(F)(F)F)cc1)c1ccc2c(c1)S(=O)(=O)c1ccccc1C2=O | 15µM* | -12% | 23µM* | -12% | ? | -10%
CCOC(=O)c1c(NC(=O)COc2cccc(C(F)(F)F)c2)sc2c1CCC(C)C2 (stereo not drawn) | -30% | 1% | -15% | / | 2% | /
O=C(Nc1ccc(Br)cc1F)N1CC=C(c2c[nH]c3ccccc23)CC1 | 0.58µM* | -37% | 0.65µM* | / | ? | /
COc1ccc(CCNc2nc(-c3ccc(O)cc3)cs2)cc1OC | 16µM* | -28% | 16µM* | -10% | ? | -8%
Cn1nnnc1SCCNCc1ccc(OCc2ccc(Cl)cc2)cc1 | / | 6.3µM* | / | / | ? | /
O=C(NCCc1ccccc1)C1CCN(S(=O)(=O)c2ccc(-c3nn[nH]n3)cc2)CC1 | 1% | 1% | 14% | 19% | 0% | 22%
CCN1CCOC(=O)C1CC(=O)Nc1cc(Cl)ccc1OC (stereo not drawn) | 2.6µM* | -3% | 4.6µM* | / | ? | /
SMILES | TDP1 cell noCPT | HepG2 viability | TDP1 cell CPT | HT1080 IDH1KD tx | TGFb SMAD3 inh | HT1080NT lethal
O=[N+]([O-])c1ccccc1SNc1ccccc1 | -28% | -29% | -28% | -9% | -2% | -8%
O=C(N/N=C/c1sc2ccccc2c1O)c1cccc2ccccc12 | 5.2µM* | 4% | 2.6µM* | ? | -26% | ?
COc1ccc(-c2csc(NC(=S)NC(=O)c3ccco3)n2)cc1Br | 2.9µM* | -2% | 10µM* | 16% | -4% | 14%
COc1cc(/C=C/C(=O)OCC(=O)NCCN2C(=O)CSC2=O)ccc1OCC#N | 12% | 2% | 2% | 5% | -2% | 16%
Cc1cc(NC(=O)CSc2ncnc3sc(C)c(C)c23)no1 | 2% | 13% | 4% | 8% | 11% | -16%
Cc1ccc(S(=O)(=O)N2CCCCC2)cc1NC(=O)CSCC(=O)O | -12% | -36% | 16% | 12% | -1% | 21%
Cc1ccc(-c2cnc3n2CCCCC3)cc1 | 26µM* | 6% | ? | 0% | -1% | -4%
Cc1ccc(C2=NN(CC(=O)NCCc3ccc(Cl)cc3)C(=O)CC2)cc1 | ? | -31% | ? | / | 11µM* | /
Cc1ccc(-c2noc(C(C)NC(=O)c3ccco3)n2)cc1 (stereo not drawn) | 12µM* | -6% | 16µM* | / | ? | /
c1ccc(COc2cccc(-c3cc4nc(NCCCn5ccnc5)ccn4n3)c2)cc1 | 15µM* | -43% | ? | 23µM* | ? | 16µM*
COc1ccc(C[C@H]2CN3C(=NC[C@@H]3C(C)C)N2C[C@H](C)NC(=O)c2ccc(C)c(Br)c2)cc1 | 18µM* | -58% | 29µM* | -26% | ? | -10%
CCN(CC)C(=O)c1sc(NC(=O)c2ccoc2C)c(C(=O)OC)c1C | 21µM* | -7% | ? | -2% | 8% | -5%
CN1C[C@@H]2C(c3ccc(C(F)(F)F)cc3)C3(c4ccccc4)CC2(C3)[C@H]1c1ccccc1 (stereo partly drawn) | 16µM* | -4% | ? | 12% | 9% | 11%

Screens (PubChem BioAssay)
